This passage reports binding signal results from PMC8384837, “Expanding the binding specificity for RNA recognition by a PUF domain”.

Holding throughout (assay): yeast three-hybrid, YBZ-1, SC-Leu-His + 0.5 mM 3-AT, 4 days
Holding throughout (conditions): tags: N-Gal4 AD-HA kept; label: inside an RPR1-promoter hybrid RNA with tandem MS2 sites; ssRNA

In one test the target is PUM1 PUF domain R8-LYF (Homo sapiens, UniProt Q14671 828-1176, N1122L;Q1126F). A digest of the protocol:
(§1)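 Each repeat of the Pumilio-1 PUF domain was randomized at its three base-contacting residues, and these libraries were co-expressed from a centromeric plasmid with matching RNA elements in strain YBZ-1. After four days on SC-Leu (input) or SC-Leu-His + 0.5 mM 3-AT (selection), the repeat regions were PCR-amplified and Illumina-sequenced. The interaction score compares variant frequency between input and selection as a log change, computed in log2 with a pseudocount of 1 for absent variants.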

Another test deals with PUM1 PUF domain R8-HWP (Homo sapiens, UniProt Q14671 828-1176, N1122H;Y1123W;Q1126P). A digest of the protocol:
as §1

The target of the next test is PUM1 PUF domain R2-LIM (Homo sapiens, UniProt Q14671 828-1176, N899L;Y900I;Q903M). A digest of the protocol: as §1
Sequence of PUM1 PUF domain R2-LIM (Q14671 828-1176 N899L/Y900I/Q903M): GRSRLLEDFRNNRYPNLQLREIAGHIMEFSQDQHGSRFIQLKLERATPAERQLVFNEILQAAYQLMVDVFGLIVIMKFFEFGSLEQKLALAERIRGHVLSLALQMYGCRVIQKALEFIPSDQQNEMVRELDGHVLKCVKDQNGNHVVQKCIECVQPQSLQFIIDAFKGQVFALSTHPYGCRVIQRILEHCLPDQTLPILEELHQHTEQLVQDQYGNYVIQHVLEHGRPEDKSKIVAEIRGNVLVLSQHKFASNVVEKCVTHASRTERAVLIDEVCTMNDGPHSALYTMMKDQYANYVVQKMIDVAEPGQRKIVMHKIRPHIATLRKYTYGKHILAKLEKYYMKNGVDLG
The target in a further test is PUM1 PUF domain R3-IWY (Homo sapiens, UniProt Q14671 828-1176, C935I;R936W;Q939Y). A digest of the protocol:
as §1

A further test addresses PUM1 PUF domain R1-RRI (Homo sapiens, UniProt Q14671 828-1176, S863R;Q867I). A digest of the protocol:
as §1

A further test addresses PUM1 PUF domain R1-IWR (Homo sapiens, UniProt Q14671 828-1176, S863I;R864W;Q867R). A digest of the protocol: as §1
For the next test, the target named is PUM1 PUF domain R5-HHH (Homo sapiens, UniProt Q14671 828-1176, C1007H;R1008H;Q1011H). A digest of the protocol: as §1
Sequence of PUM1 PUF domain R5-HHH (Q14671 828-1176 C1007H/R1008H/Q1011H): as the sequence (Q14671 828-1176 N899L/Y900I/Q903M) above, with L72N, I73Y, M76Q, C180H, R181H, Q184H counted along it
For the next test, the target named is PUM1 PUF domain R5-QHV (Homo sapiens, UniProt Q14671 828-1176, C1007Q;R1008H;Q1011V). An outline of the steps:
as §1

The target of test [1] is PUM1 PUF domain R2-VFQ R3-THE R4-TFR (Homo sapiens, UniProt Q14671 828-1176, N899V;Y900F;C935T;R936H;Q939E;N971T;H972F;Q975R). A digest of the protocol: as §1
Sequence of PUM1 PUF domain R2-VFQ R3-THE R4-TFR (Q14671 828-1176 N899V/Y900F/C935T/R936H/Q939E/N971T/H972F/Q975R): as the sequence (Q14671 828-1176 N899L/Y900I/Q903M) above, with L72V, I73F, M76Q, C108T, R109H, Q112E, N144T, H145F, Q148R counted along it
The next test addresses PUM1 PUF domain R5-TEE (Homo sapiens, UniProt Q14671 828-1176, C1007T;R1008E;Q1011E). A digest of the protocol:
as §1

Sequence of PUM1 PUF domain R1-IWR (Q14671 828-1176 S863I/R864W/Q867R): as the sequence (Q14671 828-1176 N899L/Y900I/Q903M) above, with S36I, R37W, Q40R, L72N, I73Y, M76Q counted along it
Sequence of PUM1 PUF domain R3-IWY (Q14671 828-1176 C935I/R936W/Q939Y): as the sequence (Q14671 828-1176 N899L/Y900I/Q903M) above, with L72N, I73Y, M76Q, C108I, R109W, Q112Y counted along it
Sequence of PUM1 PUF domain R5-QHV (Q14671 828-1176 C1007Q/R1008H/Q1011V): as the sequence (Q14671 828-1176 N899L/Y900I/Q903M) above, with L72N, I73Y, M76Q, C180Q, R181H, Q184V counted along it
Sequence of PUM1 PUF domain R8-LYF (Q14671 828-1176 N1122L/Q1126F): as the sequence (Q14671 828-1176 N899L/Y900I/Q903M) above, with L72N, I73Y, M76Q, N295L, Q299F counted along it
Sequence of PUM1 PUF domain R8-HWP (Q14671 828-1176 N1122H/Y1123W/Q1126P): as the sequence (Q14671 828-1176 N899L/Y900I/Q903M) above, with L72N, I73Y, M76Q, N295H, Y296W, Q299P counted along it
Sequence of PUM1 PUF domain R1-RRI (Q14671 828-1176 S863R/Q867I): as the sequence (Q14671 828-1176 N899L/Y900I/Q903M) above, with S36R, Q40I, L72N, I73Y, M76Q counted along it
Sequence of PUM1 PUF domain R5-TEE (Q14671 828-1176 C1007T/R1008E/Q1011E): as the sequence (Q14671 828-1176 N899L/Y900I/Q903M) above, with L72N, I73Y, M76Q, C180T, R181E, Q184E counted along it

For the sequence “GGCUAGAACUAGUGGAUCCCCCGGCGCCCGGCGGCUCGAGCCCGGGUAAGCGUAAAUAGUCUGCAUGCCGCCGGGCGCCAUGCCUGCAGGUCGACUCUAGAAAACAUG”, the binding signal was 2.3 log2 enrichment (interaction score) with PUM1 PUF domain R8-LYF and 5.59 log2 enrichment (interaction score) with PUM1 PUF domain R8-HWP.

With “GGCUAGAACUAGUGGAUCCCCCGGCGCCCGGCGGCUCGAGCCCGGGUAAGUGUAAAGAGUCUGCAUGCCGCCGGGCGCCAUGCCUGCAGGUCGACUCUAGAAAACAUG”, the binding signal in the test with PUM1 PUF domain R2-LIM was 3.94 log2 enrichment (interaction score). Turning to “GGCUAGAACUAGUGGAUCCCCCGGCGCCCGGCGGCUCGAGCCCGGGUAAGUGUAAGUAGUCUGCAUGCCGCCGGGCGCCAUGCCUGCAGGUCGACUCUAGAAAACAUG”, the binding signal with PUM1 PUF domain R3-IWY was 1.76 log2 enrichment (interaction score). Still for that read-out and setting: the figure for “GGCUAGAACUAGUGGAUCCCCCGGCGCCCGGCGGCUCGAGCCCGGGUAAGUGUAAUUAGUCUGCAUGCCGCCGGGCGCCAUGCCUGCAGGUCGACUCUAGAAAACAUG” is 3.36 log2 enrichment (interaction score). With “GGCUAGAACUAGUGGAUCCCCCGGCGCCCGGCGGCUCGAGCCCGGGUAAGUGUAAAUCGUCUGCAUGCCGCCGGGCGCCAUGCCUGCAGGUCGACUCUAGAAAACAUG”, the results for the binding signal in the test with PUM1 PUF domain R1-RRI and with PUM1 PUF domain R1-IWR were 3.61 log2 enrichment (interaction score) and 2.56 log2 enrichment (interaction score), respectively. As for “GGCUAGAACUAGUGGAUCCCCCGGCGCCCGGCGGCUCGAGCCCGGGUAAGUGUAAAUUGUCUGCAUGCCGCCGGGCGCCAUGCCUGCAGGUCGACUCUAGAAAACAUG”, the binding signal with PUM1 PUF domain R1-IWR is 1.52 log2 enrichment (interaction score). Regarding “GGCUAGAACUAGUGGAUCCCCCGGCGCCCGGCGGCUCGAGCCCGGGUAAGUGUUAAUAGUCUGCAUGCCGCCGGGCGCCAUGCCUGCAGGUCGACUCUAGAAAACAUG”, the binding signal with PUM1 PUF domain R5-HHH was 5.29 log2 enrichment (interaction score); in the test with PUM1 PUF domain R5-QHV it was 3.88 log2 enrichment (interaction score). Turning to “GGCUAGAACUAGUGGAUCCCCCGGCGCCCGGCGGCUCGAGCCCGGGUAAGUGUACGAAGUCUGCAUGCCGCCGGGCGCCAUGCCUGCAGGUCGACUCUAGAAAACAUG”, the binding signal in test [1] is 3.9 log2 enrichment (interaction score). As to “GGCUAGAACUAGUGGAUCCCCCGGCGCCCGGCGGCUCGAGCCCGGGUAAGUGUGAAUAGUCUGCAUGCCGCCGGGCGCCAUGCCUGCAGGUCGACUCUAGAAAACAUG”, the binding signal with PUM1 PUF domain R5-TEE was 3.25 log2 enrichment (interaction score).
